From PubChem BioAssay (EPA / NIEHS)
Active and inactive are the calls of the source. How the source made its calls: active means hit-call score of the fitted dose curve at least 0.9, where 1 is the maximum; inactive means score below 0.9.

Columns and labels:
Conditions in all cases: mRNA level, 48 h; actives raise or lower the signal
[1] = read-out: Potassium channel subfamily K member 1 (KCNK1), KCNK1 (gene 3775); assay: LTEA_HepaRG_KCNK1: Life Technologies and Expression Analysis (LTEA) Assay for Potassium channel subfamily K member 1 (KCNK1) using HepaRG (AID 2283511)
How it was run: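 Gain or loss of KCNK1 mRNA is the read-out, quantified by qRT-PCR against three housekeeping genes after 48 h chemical treatment of human HepaRG liver cells. Concentrations ran from 100 uM downward in half-log steps, vehicle 0.5% DMSO.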

[2] = read-out: Keratin 19 (KRT19), KRT19 (gene 3880); assay: LTEA_HepaRG_KRT19: Life Technologies and Expression Analysis (LTEA) Assay for Keratin 19 (KRT19) using HepaRG (AID 2283512)
How it was run: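 Gene-expression endpoint in the human liver line HepaRG after 48 h exposure to up to 100 uM test chemical with 0.5% DMSO vehicle; KRT19 mRNA by qRT-PCR, analyzed bidirectionally versus DMSO.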

[3] = read-out: JUN Transcription Factor, JUN (gene 3725); assay: LTEA_HepaRG_JUN: Life Technologies and Expression Analysis (LTEA) Assay for JUN Transcription Factor using HepaRG (AID 2283513)
How it was run: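 HepaRG cells, 48 h post-plating, exposed 48 h in serum-free induction medium to 8-point half-log series (top 100 uM, 0.5% DMSO), duplicate; mRNA by qRT-PCR (TaqMan, Fluidigm), normalized to ACTB/GAPDH/POLR2A; bidirectional fit vs DMSO.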

[4] = read-out: Lipase C (LIPC), LIPC (gene 3990); assay: LTEA_HepaRG_LIPC: Life Technologies and Expression Analysis (LTEA) Assay for Lipase C (LIPC) using HepaRG (AID 2283514)
How it was run: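 Read-out is LIPC transcript level by TaqMan qRT-PCR, normalized to three housekeeping genes, after 48 h chemical treatment of human HepaRG liver cells. Curves span eight concentrations topping at 100 uM; activity in either direction scored relative to 0.5% DMSO.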

[5] = read-out: Lipoprotein lipase (LPL), LPL (gene 4023); assay: LTEA_HepaRG_LPL: Life Technologies and Expression Analysis (LTEA) Assay for Lipoprotein lipase (LPL) using HepaRG (AID 2283515)
How it was run: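 Read-out is LPL transcript level by qRT-PCR, normalized to three housekeeping genes and fitted bidirectionally against the DMSO control. Human HepaRG cells received chemicals for 48 h at up to 100 uM.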

[6] = read-out: MicroRNA 122 (MIR122), gene 406906; assay: LTEA_HepaRG_MIR122: Life Technologies and Expression Analysis (LTEA) Assay for MicroRNA 122 (MIR122) using HepaRG (AID 2283516); further: the transcript read is the microRNA miR-122
How it was run: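 Differentiated human HepaRG cells in serum-free induction medium exposed 48 h to 8 half-log concentrations from 100 uM in 0.5% DMSO, duplicate. MIR122 quantified by Fluidigm TaqMan qRT-PCR, normalised to ACTB, GAPDH, POLR2A; fold change fitted bidirectionally versus DMSO.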

[7] = read-out: matrix metalloproteinase-10 (MMP10), MMP10 (gene 4319); assay: LTEA_HepaRG_MMP10: Life Technologies and Expression Analysis (LTEA) Assay for matrix metalloproteinase-10 (MMP10) using HepaRG (AID 2283517)
How it was run: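 Gain or loss of MMP10 mRNA is fitted relative to the 0.5% DMSO vehicle. The human hepatic line HepaRG receives a 48-hour serum-free exposure, in duplicate, with a maximum concentration of 100 uM.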

[8] = read-out: MYC, MYC (gene 4609); assay: LTEA_HepaRG_MYC: Life Technologies and Expression Analysis (LTEA) Assay for MYC using HepaRG (AID 2283518)
How it was run: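 Cells are thawed, plated and cultured 48 h, then treated for 48 h with test chemicals (eight half-log concentrations from 100 uM, 0.5% DMSO vehicle). RNA is isolated and MYC expression quantified by qRT-PCR against three housekeeping genes.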

[9] = read-out: matrix metalloproteinase-3 (MMP3), MMP3 (gene 4314); assay: LTEA_HepaRG_MMP3: Life Technologies and Expression Analysis (LTEA) Assay for matrix metalloproteinase-3 (MMP3) using HepaRG (AID 2283519)
How it was run: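 HepaRG, human; 48 h dosing, 8 conc. (max 100 uM, half-log), duplicate, 0.5% DMSO. Readout: MMP3 transcript by Fluidigm TaqMan qRT-PCR, ACTB/GAPDH/POLR2A-normalised. Gain or loss fitted vs DMSO.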

[10] = read-out: Paternally Expressed 10 (PEG10), PEG10 (gene 23089); assay: LTEA_HepaRG_PEG10: Life Technologies and Expression Analysis (LTEA) Assay for Paternally Expressed 10 (PEG10) using HepaRG (AID 2283520)
How it was run: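 Differentiated HepaRG cells exposed 48 h in serum-free induction medium to eight half-log concentrations topping at 100 uM, 0.5% DMSO, in duplicate. PEG10 mRNA quantified by TaqMan qRT-PCR, normalized to ACTB, GAPDH and POLR2A; bidirectional fit versus DMSO.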

| SMILES | outcome [1] | outcome [2] | outcome [3] | outcome [4] | outcome [5] | outcome [6] | outcome [7] | outcome [8] | outcome [9] | AC50 [10] | AC50 [2] | outcome [10] | AC50 [4] | AC50 [5] | AC50 [6] | AC50 [8] | AC50 [1] | AC50 [3] | AC50 [7] | AC50 [9] |
| --- | --- | --- | --- | --- | --- | --- | --- | --- | --- | --- | --- | --- | --- | --- | --- | --- | --- | --- | --- | --- |
| CCC(C)Nc1c([N+](=O)[O-])cc(C(C)(C)C)cc1[N+](=O)[O-] (stereo not given) | inactive | inactive | inactive | inactive | inactive | inactive | inactive | inactive | inactive | 29.9 µM (active) |  |  |  |  |  |  |  |  |  |  |
| Clc1ccccc1-c1nnc(-c2ccccc2Cl)nn1 | inactive |  | inactive | inactive | inactive | inactive | inactive | inactive | inactive | 30.7 µM (active) | 21.5 µM (active) |  |  |  |  |  |  |  |  |  |
| CC(C)N(C(=O)COc1nnc(C(F)(F)F)s1)c1ccc(F)cc1 | inactive | inactive | inactive | inactive | inactive | inactive | inactive | inactive | inactive | 22.2 µM (active) |  |  |  |  |  |  |  |  |  |  |
| O=C1c2ccccc2C(=O)N1SC(Cl)(Cl)Cl | inactive | inactive | inactive | inactive | inactive | inactive | inactive | inactive | inactive |  |  | inactive |  |  |  |  |  |  |  |  |
| O=C(O)C(F)(F)C(F)(F)C(F)(F)C(F)(F)C(F)(F)C(F)(F)C(F)(F)F | inactive | inactive | inactive | inactive | inactive | inactive | inactive | inactive | inactive |  |  | inactive |  |  |  |  |  |  |  |  |
| CNC(=O)CSP(=S)(OC)OC | inactive | inactive | inactive | inactive | inactive | inactive | inactive | inactive | inactive |  |  | inactive |  |  |  |  |  |  |  |  |
| CCOC1Oc2ccc(OS(C)(=O)=O)cc2C1(C)C (stereo not given) | inactive |  | inactive |  |  |  | inactive |  | inactive | 28.4 µM (active) | 66 µM (active) |  | 74 µM (active) | 76.4 µM (active) | 78.7 µM (active) | 77.7 µM (active) |  |  |  |  |
| C#CCN1C(=O)COc2cc(F)c(N3C(=O)C4=C(CCCC4)C3=O)cc21 | inactive | inactive | inactive |  | inactive | inactive | inactive | inactive | inactive | 37.8 µM (active) |  |  | 26.3 µM (active) |  |  |  |  |  |  |  |
| O=C(NC(=O)c1c(F)cccc1F)Nc1ccc(OC(F)(F)C(F)OC(F)(F)F)c(Cl)c1 (stereo not given) | inactive | inactive | inactive | inactive | inactive | inactive | inactive | inactive | inactive |  |  | inactive |  |  |  |  |  |  |  |  |
| O=S1OCC2C(CO1)C1(Cl)C(Cl)=C(Cl)C2(Cl)C1(Cl)Cl (stereo not given) | inactive | inactive | inactive |  |  |  | inactive |  | inactive |  |  | inactive | 62.7 µM (active) | 87.5 µM (active) | 89.1 µM (active) | 77.5 µM (active) |  |  |  |  |
| CC[C@H](C)[C@H]1O[C@]2(C=C[C@@H]1C)C[C@@H]1C[C@@H](C/C=C(\C)[C@@H](O[C@H]3C[C@H](OC)[C@@H](O[C@H]4C[C@H](OC)[C@@H](O)[C@H](C)O4)[C@H](C)O3)[C@@H](C)/C=C/C=C3\CO[C@@H]4[C@H](O)C(C)=C[C@@H](C(=O)O1)[C@]34O)O2 (tested in a mixture with another compound) |  |  |  |  |  |  |  |  |  | 49.3 µM (active) | 7.94 µM (active) |  | 13.8 µM (active) | 13.5 µM (active) | 7.42 µM (active) | 13.9 µM (active) | 16.8 µM (active) | 18.8 µM (active) | 11.7 µM (active) | 40.2 µM (active) |
